Laboratory results as given in the antibiotic and cytotoxicity screens of Wong et al. (2023).
Hit rate of the full screen: of about 39,000 compounds, about 3,300 (8.5%) were called active. The sample as a whole holds a higher share of actives than the screen did.

Tested on: HepG2
Assay: cytotoxicity call (relative viability < 0.9)
Conditions: 10 µM

Compound | cytotoxicity call
C[C@@H]1CCCCO[C@@H](CN(C)S(=O)(=O)c2ccc(F)cc2)[C@@H](C)CN([C@H](C)CO)C(=O)c2cc(NC(=O)Nc3ccc4c(c3)OCO4)ccc2O1 | inactive
C[C@@H]1CN([C@H](C)CO)C(=O)c2cc(-c3cncnc3)cnc2O[C@@H]1CN(C)C(=O)CN1CCOCC1 | inactive
C[C@@H]1CCCCO[C@H](CN(C)C(=O)Nc2ccc(C(F)(F)F)cc2)[C@H](C)CN([C@@H](C)CO)C(=O)c2cc(NC(=O)Nc3ccccc3)ccc2O1 | inactive
C[C@H](CO)N1C[C@H](C)[C@@H](CN(C)Cc2ccc(C(=O)O)cc2)Oc2ccc(NC(=O)c3ccncc3)cc2CC1=O | inactive
CC(C)NC(=O)N(C)C[C@H]1Oc2ccc(NC(=O)CCN3CCOCC3)cc2C(=O)N([C@H](C)CO)C[C@H]1C | inactive
CC(C)NC(=O)Nc1ccc2c(c1)CC(=O)N([C@@H](C)CO)C[C@@H](C)[C@@H](CN(C)S(=O)(=O)c1cccs1)O2 | active
C[C@H](CO)N1C[C@H](C)[C@@H](CN(C)C(=O)Nc2cccc3ccccc23)OCCCC[C@H](C)Oc2ccc(NC(=O)Nc3cccc4ccccc34)cc2C1=O | inactive
C[C@H](CO)N1C[C@H](C)[C@@H](CN(C)Cc2ccc(-c3ccccc3)cc2)Oc2ccc(NC(=O)CCCCCC(=O)Nc3ccccc3N)cc2CC1=O | inactive
C[C@@H]1CCCCO[C@H](CN(C)S(=O)(=O)c2ccc(Cl)cc2)[C@@H](C)CN([C@H](C)CO)C(=O)c2cc(NC(=O)Nc3ccc(F)cc3)ccc2O1 | inactive
O=C1c2ccccc2[C@](Cc2ccccc2I)(C(=O)NCc2ccccc2)[C@H](c2ccc(CO)cc2)N1Cc1ccccc1C(F)(F)F | inactive
CCCn1c(=O)[nH]c2nc(-c3ccc(S(=O)(=O)N4CCN(c5ccc(Cl)cc5)CC4)cc3)[nH]c2c1=O | inactive
C[C@@H]1CN([C@@H](C)CO)C(=O)c2cc(NC(=O)Cc3cn(C)c4ccccc34)ccc2O[C@@H]1CN(C)Cc1ccc(Cl)c(Cl)c1 | active
CC(C)CC#Cc1cnc2c(c1)C(=O)N([C@@H](C)CO)C[C@@H](C)[C@@H](CN(C)S(=O)(=O)c1cccs1)O2 | inactive
O=C(NCCCN1CCOCC1)Nc1ccc(Cc2ccc(NC(=O)NCCCN3CCOCC3)cc2)cc1 | inactive
C[C@@H]1CCCCO[C@H](CN(C)C(=O)Nc2ccc(F)cc2)[C@H](C)CN([C@@H](C)CO)C(=O)c2cc(NC(=O)c3ccccc3)ccc2O1 | inactive
O=C(C[C@@H]1CC[C@H]2[C@@H](COC[C@@H](O)CN2C(=O)c2ccc3c(c2)OCO3)O1)NCCN1CCCCC1 | active
Cc1ccc(-c2cnc3c(c2)C(=O)N([C@H](C)CO)C[C@H](C)[C@@H](CN(C)C(=O)Cc2cccnc2)O3)cc1 | inactive
C[C@H]1CN([C@@H](C)CO)C(=O)Cc2cc(NC(=O)Nc3ccc(C(F)(F)F)cc3)ccc2O[C@@H]1CN(C)C(=O)Nc1cccc2ccccc12 | inactive
Cc1noc(C)c1NC(=O)N(C)C[C@@H]1Oc2c(NS(=O)(=O)c3ccccc3)cccc2C(=O)N([C@@H](C)CO)C[C@H]1C | inactive
COC(=O)C1(C)CCCC2(C)c3ccc(C(C)C)cc3C(=O)CC12 (stereo not drawn) | inactive
C[C@@H]1CN([C@@H](C)CO)S(=O)(=O)c2ccc(C#Cc3ccc(F)cc3)cc2O[C@@H]1CN(C)C(=O)CN(C)C | inactive
C[C@@H]1CN([C@@H](C)CO)C(=O)c2cc(NS(=O)(=O)c3ccc(Cl)cc3)ccc2O[C@@H](C)CCCCO[C@@H]1CN(C)S(=O)(=O)c1cccs1 | inactive
C[C@@H]1CCCCO[C@H](CN(C)Cc2ccncc2)[C@H](C)CN([C@H](C)CO)C(=O)c2cc(NC(=O)c3ccccc3)ccc2O1 | inactive
C[C@H](CO)N1C[C@H](C)[C@@H](CN(C)Cc2ccncc2)Oc2cc(C#CC(C)(C)O)ccc2S1(=O)=O | inactive
C[C@H](CO)N1C[C@H](C)[C@@H](CN(C)C(=O)Nc2ccc(F)cc2)Oc2c(NS(C)(=O)=O)cccc2C1=O | inactive
C[C@H]1CN([C@@H](C)CO)C(=O)Cc2cc(NC(=O)Cn3cnnn3)ccc2O[C@H]1CN(C)C(=O)Nc1ccc2c(c1)OCO2 | inactive
O=C(Nc1ccno1)N1CCOCC1 | inactive

Compound | cytotoxicity call
C[C@@H]1CN([C@H](C)CO)C(=O)c2cc(NC(=O)Nc3ccc(C(F)(F)F)cc3)ccc2O[C@@H]1CN(C)Cc1ccc(C(=O)O)cc1 | inactive
Cc1noc(C)c1NC(=O)Nc1ccc2c(c1)C(=O)N([C@H](C)CO)C[C@H](C)[C@H](CN(C)CC1CCCCC1)OCCCC[C@H](C)O2 | inactive
C=CCOC(=O)[C@H]1[C@@H]2C(=O)O[C@@H](c3ccccc3)[C@@H](c3ccccc3)N2[C@@H](c2ccc(OCCOC(=O)[C@@H]3C[C@@H]4C(=O)N[C@@H](CC(C)C)C(=O)N4[C@@H]3c3cccc(OCCO)c3)cc2)[C@]12C(=O)Nc1ccc(I)cc12 | inactive
COCC#Cc1cnc2c(c1)C(=O)N([C@@H](C)CO)C[C@H](C)[C@@H](CN(C)C(=O)c1cnccn1)O2 | inactive
C[C@H]1CN([C@@H](C)CO)C(=O)Cc2cc(NC(=O)Nc3cc(Cl)cc(Cl)c3)ccc2O[C@H]1CN(C)S(=O)(=O)c1ccc(Cl)cc1 | active
NCCCN1CCCN(CCCN)CC1 | inactive
O=C(/C=C/c1cccc(-c2cn(-c3cccc(C(=O)N4CCC5(CC4)C(=O)NCN5c4ccccc4)c3)nn2)c1)NO | inactive
C[C@@H]1CCCCO[C@H](CN(C)Cc2ccc3c(c2)OCO3)[C@@H](C)CN([C@H](C)CO)C(=O)c2cc(NC(=O)Nc3ccccc3)ccc2O1 | inactive
C[C@H](CO)N1C[C@H](C)[C@H](CN(C)Cc2ccc3c(c2)OCO3)OCCCC[C@H](C)Oc2ccc(NC(=O)C3CCCCC3)cc2C1=O | inactive
O=C(C[C@@H]1C[C@H]2c3cc(NC(=O)c4ccc5c(c4)OCO5)ccc3O[C@H]2[C@H](CO)O1)NCc1ccc(Oc2ccccc2)cc1 | inactive
[N-]=[N+]=Nc1ccccc1C[C@]1(C(=O)N2CCCCC2)N=C(c2ccc(OCCCO)cc2)O[C@H]1c1ccccc1 | active
O=C(NO)c1ccc(C(=O)N/N=C/c2cccc(B(O)O)c2)cc1 | inactive
C[C@H]1CN([C@@H](C)CO)C(=O)Cc2cc(NC(=O)CCC(F)(F)F)ccc2O[C@@H]1CN(C)Cc1ccc(C(F)(F)F)cc1 | inactive
CO[C@H](CN(C)S(=O)(=O)c1cccc(Cl)c1)[C@@H](C)CN([C@@H](C)CO)S(=O)(=O)c1ccc(Cl)cc1 | inactive
C[C@H](CO)N1C[C@H](C)[C@H](CN(C)Cc2ccc(Cl)c(Cl)c2)Oc2ccc(NS(=O)(=O)c3ccccc3)cc2C1=O | inactive
COCC(=O)NCc1n[nH]c(=O)c2ccccc12 | inactive
COc1ccc(NC(=O)Nc2ccc3c(c2)C(=O)N([C@H](C)CO)C[C@H](C)[C@H](CN(C)Cc2ccccc2)OCCCC[C@H](C)O3)cc1 | active
Cc1oc(C(C)(C)C)cc1C(=O)Nc1ccc(C(C)C)cc1 | inactive
COCC#Cc1ccc2c(c1)O[C@@H](CN(C)C(=O)c1ccccc1)[C@H](C)CN([C@H](C)CO)S2(=O)=O | inactive
C=C(C)[C@]1(O)OC(=O)C=C1OC | inactive
C[C@@H]1CN([C@@H](C)CO)C(=O)c2cc(NC(=O)Nc3ccc4c(c3)OCO4)ccc2O[C@H]1CN(C)C(=O)Nc1ccc(C(F)(F)F)cc1 | inactive
O=C(C[C@H]1C[C@H]2c3cc(NC(=O)Cc4ccncc4)ccc3O[C@H]2[C@H](CO)O1)NCc1cccc(F)c1 | inactive
Cn1cnc(S(=O)(=O)N2C[C@@H](O)COC[C@H]3O[C@@H](CC(=O)NCc4cc(F)cc(F)c4)CC[C@@H]32)c1 | inactive
O=C(C[C@@H]1CC[C@H](NS(=O)(=O)c2ccc(F)cc2)[C@@H](CO)O1)N1CCC(Cc2ccccc2)CC1 | inactive
O=C(C[C@@H]1CC[C@H](NC(=O)CN2CCOCC2)[C@H](CO)O1)NCc1cccc(F)c1 | inactive
C[C@H]1CN([C@@H](C)CO)S(=O)(=O)c2ccc(C#Cc3ccncc3)cc2O[C@H]1CN(C)C(=O)Nc1ccc2c(c1)OCO2 | active
O=C(O)c1cc(O)c2c(O)c3c(O[C@H]4O[C@H](CO)[C@@H](O)[C@H](O)[C@H]4O)cccc3c(-c3c4cc(C(=O)O)cc(O)c4c(O)c4c(O[C@H]5O[C@H](CO)[C@@H](O)[C@H](O)[C@H]5O)cccc34)c2c1 | active
